This note sets out measurements from PMC7862700, “An all-to-all approach to the identification of sequence-specific readers for epigenetic DNA modifications on cytosine”.

Common to all, as to assay: DAPPL (digital affinity profiling via proximity ligation, sequencing); 10 mM Tris-HCl pH 7.5, 50 mM NaCl, 1 mM DTT, 4% glycerol, room temperature, 30 min; GST-TFs on glutathione beads, 16-mer random dsDNA library, 0.1% formaldehyde crosslink after washing; high values mean tight binding
The target in one test is T1, FLI1 (Homo sapiens, UniProt Q01543 1-452).
T1 sequence: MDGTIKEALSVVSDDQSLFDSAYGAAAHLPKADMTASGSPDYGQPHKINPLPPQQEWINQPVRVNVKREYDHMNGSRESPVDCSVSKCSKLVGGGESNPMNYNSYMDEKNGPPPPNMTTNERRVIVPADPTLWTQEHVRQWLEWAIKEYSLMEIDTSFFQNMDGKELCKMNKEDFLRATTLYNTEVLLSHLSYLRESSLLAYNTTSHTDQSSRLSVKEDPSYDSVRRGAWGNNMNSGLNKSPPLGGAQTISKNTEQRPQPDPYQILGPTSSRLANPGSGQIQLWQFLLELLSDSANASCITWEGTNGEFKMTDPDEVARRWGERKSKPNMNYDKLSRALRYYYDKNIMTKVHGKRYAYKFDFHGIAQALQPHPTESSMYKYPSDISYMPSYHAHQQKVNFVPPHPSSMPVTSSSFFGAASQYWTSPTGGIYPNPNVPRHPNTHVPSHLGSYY
As to conditions: protein: recombinant; tags: N-terminal GST; dsDNA, one strand shown. In outline:
(§1)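 Pools of DNA-barcoded human transcription factors, expressed in yeast as GST fusions on glutathione beads and combined with a tag-only sample, were incubated with 200 nmole of a 16-mer random double-stranded DNA library. Incubation took 30 min at room temperature in Tris/NaCl/DTT/glycerol buffer and was followed by washing, 0.1% formaldehyde crosslinking, proximity ligation (BsaI/T4 ligase, 1 h, 37 °C), PCR amplification and sequencing on an Illumina NextSeq500. Binding signal is the ratio of a hexamer's read frequency for a factor to its frequency for the tag-only sample.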

For another test, the target named is T2, ELK1 (Homo sapiens, UniProt P19419 1-428).
T2 sequence: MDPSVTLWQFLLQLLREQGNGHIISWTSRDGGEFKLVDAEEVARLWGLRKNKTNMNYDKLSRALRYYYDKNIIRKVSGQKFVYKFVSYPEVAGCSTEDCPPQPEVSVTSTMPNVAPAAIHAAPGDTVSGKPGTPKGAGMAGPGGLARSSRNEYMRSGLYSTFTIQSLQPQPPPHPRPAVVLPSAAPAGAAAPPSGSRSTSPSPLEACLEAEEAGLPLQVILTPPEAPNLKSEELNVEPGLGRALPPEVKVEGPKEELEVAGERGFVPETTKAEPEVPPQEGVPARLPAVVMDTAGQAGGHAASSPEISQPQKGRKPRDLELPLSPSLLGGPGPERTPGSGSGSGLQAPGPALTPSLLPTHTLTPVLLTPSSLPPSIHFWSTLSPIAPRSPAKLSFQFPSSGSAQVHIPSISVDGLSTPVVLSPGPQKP
As to conditions: protein: recombinant; tags: N-terminal GST; dsDNA, one strand shown. The procedure, abridged: as §1

A further test has as its target T3, GABPA (Homo sapiens, UniProt Q06546 1-454).
T3 sequence: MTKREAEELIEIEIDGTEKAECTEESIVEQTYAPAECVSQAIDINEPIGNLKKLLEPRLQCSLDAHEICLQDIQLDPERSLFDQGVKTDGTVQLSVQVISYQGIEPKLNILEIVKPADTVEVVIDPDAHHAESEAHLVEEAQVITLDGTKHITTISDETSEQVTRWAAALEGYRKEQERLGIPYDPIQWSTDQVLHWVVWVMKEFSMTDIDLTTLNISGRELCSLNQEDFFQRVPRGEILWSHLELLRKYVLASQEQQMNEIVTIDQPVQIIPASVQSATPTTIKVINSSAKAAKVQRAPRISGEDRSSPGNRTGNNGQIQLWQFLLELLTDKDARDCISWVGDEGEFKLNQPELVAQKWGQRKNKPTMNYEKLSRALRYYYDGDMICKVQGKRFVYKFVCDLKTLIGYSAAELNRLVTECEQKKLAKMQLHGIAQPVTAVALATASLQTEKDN
As to conditions: protein: recombinant; tags: N-terminal GST; dsDNA, one strand shown. In outline:
as §1

For the next test, the target named is ELF1 (Homo sapiens, UniProt P32519 1-619). As to conditions: protein: recombinant; tags: N-terminal GST; dsDNA, one strand shown. In outline: as §1
A further test has as its target T4, EHF (Homo sapiens, UniProt Q9NZC4 1-300).
T4 sequence: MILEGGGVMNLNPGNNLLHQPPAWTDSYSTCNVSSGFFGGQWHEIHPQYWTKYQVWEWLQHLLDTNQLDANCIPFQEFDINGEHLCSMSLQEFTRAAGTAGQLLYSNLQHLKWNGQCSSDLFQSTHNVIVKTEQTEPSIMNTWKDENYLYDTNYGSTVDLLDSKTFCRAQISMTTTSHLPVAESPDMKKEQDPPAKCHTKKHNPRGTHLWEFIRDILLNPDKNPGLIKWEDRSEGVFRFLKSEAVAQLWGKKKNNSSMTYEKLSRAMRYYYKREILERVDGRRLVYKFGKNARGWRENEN
As to conditions: protein: recombinant; tags: N-terminal GST; dsDNA, one strand shown. The procedure, abridged:
as §1

For a further test, the target named is SPI1 (Homo sapiens, UniProt P17947 1-270). As to conditions: protein: recombinant; tags: N-terminal GST; dsDNA, one strand shown. In outline:
as §1

The target in another test is SPIB (Homo sapiens, UniProt Q01892 1-262). As to conditions: protein: recombinant; tags: N-terminal GST; dsDNA, one strand shown. In outline: as §1
The target of another test is T5, ELK3 (Homo sapiens, UniProt P41970 1-407).
T5 sequence: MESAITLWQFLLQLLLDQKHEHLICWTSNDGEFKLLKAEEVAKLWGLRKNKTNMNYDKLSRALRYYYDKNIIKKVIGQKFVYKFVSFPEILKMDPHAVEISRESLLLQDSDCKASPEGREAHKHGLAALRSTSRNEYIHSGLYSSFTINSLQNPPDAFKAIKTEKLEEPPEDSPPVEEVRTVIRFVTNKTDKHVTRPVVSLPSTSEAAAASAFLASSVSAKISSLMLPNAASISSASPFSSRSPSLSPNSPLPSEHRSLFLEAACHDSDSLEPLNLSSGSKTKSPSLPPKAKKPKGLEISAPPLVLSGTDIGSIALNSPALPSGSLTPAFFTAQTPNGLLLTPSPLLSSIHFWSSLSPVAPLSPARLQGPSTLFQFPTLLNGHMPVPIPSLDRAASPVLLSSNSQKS
As to conditions: protein: recombinant; tags: N-terminal GST; dsDNA, one strand shown. The procedure, abridged: as §1

The target of the next test is T6, FEV (Homo sapiens, UniProt Q99581 1-238).
T6 sequence: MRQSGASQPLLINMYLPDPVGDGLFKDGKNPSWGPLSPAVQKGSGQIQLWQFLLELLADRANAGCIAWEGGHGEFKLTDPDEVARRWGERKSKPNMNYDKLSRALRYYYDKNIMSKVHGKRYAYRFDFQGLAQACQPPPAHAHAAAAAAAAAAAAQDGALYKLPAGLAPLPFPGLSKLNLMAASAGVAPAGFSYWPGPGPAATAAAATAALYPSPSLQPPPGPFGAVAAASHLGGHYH
As to conditions: protein: recombinant; tags: N-terminal GST; dsDNA, one strand shown. The procedure, abridged:
as §1

For another test, the target named is ETV5 (Homo sapiens, UniProt P41161 1-510). As to conditions: protein: recombinant; tags: N-terminal GST; dsDNA, one strand shown. In outline: as §1
Another test deals with HSF1 (Homo sapiens, UniProt Q00613 1-529). As to conditions: protein: recombinant; tags: N-terminal GST; chain copies: 3; dsDNA, one strand shown. The procedure, abridged:
as §1

A further test addresses T7, SPIC (Homo sapiens, UniProt Q8N5J4 1-248).
T7 sequence: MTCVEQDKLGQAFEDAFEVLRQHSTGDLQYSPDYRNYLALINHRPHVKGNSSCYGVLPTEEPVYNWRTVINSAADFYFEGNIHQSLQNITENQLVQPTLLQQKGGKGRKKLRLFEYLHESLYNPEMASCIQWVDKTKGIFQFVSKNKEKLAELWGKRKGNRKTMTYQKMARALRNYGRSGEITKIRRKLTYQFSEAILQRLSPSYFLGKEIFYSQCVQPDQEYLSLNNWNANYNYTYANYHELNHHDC
As to conditions: protein: recombinant; tags: N-terminal GST; dsDNA, one strand shown. The procedure, abridged:
as §1

For another test, the target named is ELF4 (Homo sapiens, UniProt Q99607 1-663). As to conditions: protein: recombinant; tags: N-terminal GST; dsDNA, one strand shown. In outline:
as §1

The target in another test is T8, ELK4 (Homo sapiens, UniProt P28324-2 1-405).
T8 sequence: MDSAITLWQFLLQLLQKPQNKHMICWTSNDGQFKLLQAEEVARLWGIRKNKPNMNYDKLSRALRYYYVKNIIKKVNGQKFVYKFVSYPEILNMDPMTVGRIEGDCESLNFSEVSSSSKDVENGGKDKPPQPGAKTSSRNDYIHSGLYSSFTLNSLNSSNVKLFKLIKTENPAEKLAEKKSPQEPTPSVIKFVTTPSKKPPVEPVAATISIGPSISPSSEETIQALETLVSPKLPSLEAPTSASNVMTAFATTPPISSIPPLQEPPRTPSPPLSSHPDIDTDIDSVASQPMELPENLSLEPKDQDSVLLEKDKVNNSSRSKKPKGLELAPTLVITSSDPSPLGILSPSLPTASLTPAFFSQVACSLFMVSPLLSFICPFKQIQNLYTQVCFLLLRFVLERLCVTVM
As to conditions: protein: recombinant; tags: N-terminal GST; dsDNA, one strand shown. The procedure, abridged: as §1

The target in the next test is T9, ETV2 (Homo sapiens, UniProt O00321 1-342).
T9 sequence: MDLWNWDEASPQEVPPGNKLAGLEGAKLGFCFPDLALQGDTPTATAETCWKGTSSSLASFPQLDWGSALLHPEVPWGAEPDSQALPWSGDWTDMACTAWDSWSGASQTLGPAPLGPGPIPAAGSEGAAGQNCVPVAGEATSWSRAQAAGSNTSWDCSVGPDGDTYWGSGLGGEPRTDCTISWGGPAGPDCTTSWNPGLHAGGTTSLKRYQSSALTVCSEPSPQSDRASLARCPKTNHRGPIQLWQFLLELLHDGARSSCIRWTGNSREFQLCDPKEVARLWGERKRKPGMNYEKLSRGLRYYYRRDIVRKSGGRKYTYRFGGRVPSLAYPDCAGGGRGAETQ
As to conditions: protein: recombinant; tags: N-terminal GST; dsDNA, one strand shown. In outline: as §1

Another test deals with T10, ELF3 (Homo sapiens, UniProt P78545 1-371).
T10 sequence: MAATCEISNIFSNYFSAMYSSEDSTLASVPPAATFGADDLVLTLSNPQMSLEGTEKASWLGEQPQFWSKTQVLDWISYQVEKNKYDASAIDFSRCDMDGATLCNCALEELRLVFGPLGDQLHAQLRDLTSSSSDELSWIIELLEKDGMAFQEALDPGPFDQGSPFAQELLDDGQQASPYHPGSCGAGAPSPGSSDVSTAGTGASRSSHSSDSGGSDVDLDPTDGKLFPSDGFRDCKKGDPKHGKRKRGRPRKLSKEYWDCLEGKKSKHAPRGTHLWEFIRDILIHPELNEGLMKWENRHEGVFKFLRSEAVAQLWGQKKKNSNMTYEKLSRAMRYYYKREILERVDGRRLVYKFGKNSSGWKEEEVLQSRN
As to conditions: protein: recombinant; tags: N-terminal GST; dsDNA, one strand shown. In outline:
as §1

For the next test, the target named is CRX (Homo sapiens, UniProt O43186 1-299). As to conditions: protein: recombinant; tags: N-terminal GST; dsDNA, one strand shown. The procedure, abridged: as §1
The next test has as its target ETV1 (Homo sapiens, UniProt P50549 1-477). As to conditions: protein: recombinant; tags: N-terminal GST; dsDNA, one strand shown. The procedure, abridged: as §1

Sequence of ELF1 (P32519 whole entry): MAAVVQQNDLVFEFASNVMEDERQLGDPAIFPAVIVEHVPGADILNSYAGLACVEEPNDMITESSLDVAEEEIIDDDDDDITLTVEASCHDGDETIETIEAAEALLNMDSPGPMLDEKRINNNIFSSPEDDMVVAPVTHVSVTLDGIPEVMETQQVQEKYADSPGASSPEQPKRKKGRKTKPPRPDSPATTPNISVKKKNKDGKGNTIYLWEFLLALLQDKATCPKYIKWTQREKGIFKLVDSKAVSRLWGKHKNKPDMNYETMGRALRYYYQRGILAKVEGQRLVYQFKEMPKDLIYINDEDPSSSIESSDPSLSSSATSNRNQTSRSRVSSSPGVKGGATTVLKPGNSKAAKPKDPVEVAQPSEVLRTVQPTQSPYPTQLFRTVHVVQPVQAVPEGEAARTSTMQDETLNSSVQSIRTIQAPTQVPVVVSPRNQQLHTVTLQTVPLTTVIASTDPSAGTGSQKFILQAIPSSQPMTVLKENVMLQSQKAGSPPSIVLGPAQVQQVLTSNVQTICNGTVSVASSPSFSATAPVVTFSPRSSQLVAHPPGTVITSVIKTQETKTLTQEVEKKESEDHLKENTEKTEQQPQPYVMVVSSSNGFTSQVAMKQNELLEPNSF
Sequence of SPIB (Q01892 whole entry): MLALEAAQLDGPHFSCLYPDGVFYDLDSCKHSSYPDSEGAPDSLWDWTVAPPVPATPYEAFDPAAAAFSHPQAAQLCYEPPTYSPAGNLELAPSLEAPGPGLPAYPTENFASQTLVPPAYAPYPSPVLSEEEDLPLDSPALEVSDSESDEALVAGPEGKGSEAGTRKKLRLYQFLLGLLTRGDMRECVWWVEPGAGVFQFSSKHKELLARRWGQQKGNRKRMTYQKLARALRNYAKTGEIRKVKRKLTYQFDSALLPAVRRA
Sequence of CRX (O43186 whole entry): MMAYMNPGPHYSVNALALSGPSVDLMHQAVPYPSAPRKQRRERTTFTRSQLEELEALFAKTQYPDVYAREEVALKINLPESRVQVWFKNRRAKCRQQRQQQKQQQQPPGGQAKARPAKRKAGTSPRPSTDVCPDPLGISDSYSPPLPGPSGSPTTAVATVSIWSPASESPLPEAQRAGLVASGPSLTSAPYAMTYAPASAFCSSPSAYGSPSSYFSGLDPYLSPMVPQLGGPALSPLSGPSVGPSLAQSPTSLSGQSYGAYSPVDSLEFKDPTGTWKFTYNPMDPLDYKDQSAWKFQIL
Sequence of HSF1 (Q00613 whole entry): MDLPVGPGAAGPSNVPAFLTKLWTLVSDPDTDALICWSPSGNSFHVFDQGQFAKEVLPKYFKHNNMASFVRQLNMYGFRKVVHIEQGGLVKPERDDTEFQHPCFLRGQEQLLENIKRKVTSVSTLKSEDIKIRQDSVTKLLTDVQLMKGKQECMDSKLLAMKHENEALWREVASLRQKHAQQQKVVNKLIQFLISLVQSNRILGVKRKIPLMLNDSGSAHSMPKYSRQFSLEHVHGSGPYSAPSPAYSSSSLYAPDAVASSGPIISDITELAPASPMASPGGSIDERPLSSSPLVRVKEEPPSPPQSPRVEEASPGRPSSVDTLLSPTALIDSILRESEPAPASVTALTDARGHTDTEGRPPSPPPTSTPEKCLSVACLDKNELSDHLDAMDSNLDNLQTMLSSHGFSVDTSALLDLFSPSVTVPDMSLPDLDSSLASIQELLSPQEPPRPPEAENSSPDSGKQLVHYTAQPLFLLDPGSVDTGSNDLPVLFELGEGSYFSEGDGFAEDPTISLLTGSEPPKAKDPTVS
Sequence of ETV1 (P50549 whole entry): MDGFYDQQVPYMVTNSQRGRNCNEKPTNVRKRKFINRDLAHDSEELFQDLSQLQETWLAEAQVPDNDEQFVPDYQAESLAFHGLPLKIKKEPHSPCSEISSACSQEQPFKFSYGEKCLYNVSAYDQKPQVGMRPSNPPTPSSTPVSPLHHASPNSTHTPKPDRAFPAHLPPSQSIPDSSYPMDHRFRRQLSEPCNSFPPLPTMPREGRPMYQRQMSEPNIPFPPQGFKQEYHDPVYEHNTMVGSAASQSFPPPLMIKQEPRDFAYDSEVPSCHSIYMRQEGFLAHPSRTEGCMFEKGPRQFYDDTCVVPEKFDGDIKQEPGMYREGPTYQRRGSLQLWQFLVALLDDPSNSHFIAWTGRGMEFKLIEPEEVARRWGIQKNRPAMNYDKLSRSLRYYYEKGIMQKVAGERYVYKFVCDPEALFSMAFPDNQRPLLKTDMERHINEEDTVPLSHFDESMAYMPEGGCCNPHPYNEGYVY
Sequence of ELF4 (Q99607 whole entry): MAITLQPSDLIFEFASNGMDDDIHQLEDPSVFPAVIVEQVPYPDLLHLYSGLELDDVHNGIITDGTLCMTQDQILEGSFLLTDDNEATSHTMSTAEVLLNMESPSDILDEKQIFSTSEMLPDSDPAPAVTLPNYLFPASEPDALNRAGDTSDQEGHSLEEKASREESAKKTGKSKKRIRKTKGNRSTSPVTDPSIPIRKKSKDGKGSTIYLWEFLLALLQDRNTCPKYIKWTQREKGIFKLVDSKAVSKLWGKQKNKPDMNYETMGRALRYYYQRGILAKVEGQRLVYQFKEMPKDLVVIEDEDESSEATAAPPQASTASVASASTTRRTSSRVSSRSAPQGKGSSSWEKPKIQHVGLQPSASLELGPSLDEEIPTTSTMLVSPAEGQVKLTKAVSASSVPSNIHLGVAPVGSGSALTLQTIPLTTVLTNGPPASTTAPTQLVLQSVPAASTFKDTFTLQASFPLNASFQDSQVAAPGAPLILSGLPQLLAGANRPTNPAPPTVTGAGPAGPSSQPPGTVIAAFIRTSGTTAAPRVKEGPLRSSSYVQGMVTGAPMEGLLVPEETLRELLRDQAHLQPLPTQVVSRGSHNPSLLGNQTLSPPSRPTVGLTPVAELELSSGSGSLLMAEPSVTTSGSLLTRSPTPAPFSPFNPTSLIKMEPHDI
Sequence of ETV5 (P41161 whole entry): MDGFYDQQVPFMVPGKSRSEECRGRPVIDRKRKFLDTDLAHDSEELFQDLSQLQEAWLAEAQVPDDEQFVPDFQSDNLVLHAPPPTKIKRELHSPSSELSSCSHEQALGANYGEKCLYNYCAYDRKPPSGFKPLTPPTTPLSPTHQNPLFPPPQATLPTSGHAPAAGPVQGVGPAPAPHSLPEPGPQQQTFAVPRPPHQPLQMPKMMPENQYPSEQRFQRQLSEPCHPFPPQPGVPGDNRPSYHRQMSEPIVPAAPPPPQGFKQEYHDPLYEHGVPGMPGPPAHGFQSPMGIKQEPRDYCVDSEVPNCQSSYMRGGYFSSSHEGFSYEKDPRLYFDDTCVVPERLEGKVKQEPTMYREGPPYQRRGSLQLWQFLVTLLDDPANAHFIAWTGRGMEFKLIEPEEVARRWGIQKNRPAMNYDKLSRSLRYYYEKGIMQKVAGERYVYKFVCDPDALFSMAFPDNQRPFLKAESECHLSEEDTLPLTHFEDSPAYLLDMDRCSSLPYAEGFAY

CCCTGG: the binding signal is 1.1 fold enrichment (6-mer frequency, TF over GST control) with FLI1; 1.13 fold enrichment (6-mer frequency, TF over GST control) with ELK1; 1.21 fold enrichment (6-mer frequency, TF over GST control) with GABPA; 1.19 fold enrichment (6-mer frequency, TF over GST control) in the test with ELF1; 1.11 fold enrichment (6-mer frequency, TF over GST control) with EHF; 1.06 fold enrichment (6-mer frequency, TF over GST control) with SPI1. Besides, the binding signal is 1.09 fold enrichment (6-mer frequency, TF over GST control) in the test with SPIB; 1.03 fold enrichment (6-mer frequency, TF over GST control) with ELK3; 1.08 fold enrichment (6-mer frequency, TF over GST control) with FEV; 1.09 fold enrichment (6-mer frequency, TF over GST control) with ETV5; 1.11 fold enrichment (6-mer frequency, TF over GST control) with HSF1; 1.25 fold enrichment (6-mer frequency, TF over GST control) with SPIC. In addition, the binding signal was 1.14 fold enrichment (6-mer frequency, TF over GST control) with ELF4; 1.21 fold enrichment (6-mer frequency, TF over GST control) with ELK4; 1.04 fold enrichment (6-mer frequency, TF over GST control) with ETV2; 1 fold enrichment (6-mer frequency, TF over GST control) with ELF3; 1.06 fold enrichment (6-mer frequency, TF over GST control) with CRX; 1.18 fold enrichment (6-mer frequency, TF over GST control) with ETV1.
